# According to PubChem BioAssay:
# Calls of active or inactive are those of the source.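 How the source made its calls, unless noted: active means normalized viability below 100% at a tested concentration; inactive means the rest.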
# How the values were obtained:
# [1] = viability loss with induced miR-34 in A549 – imaging, A549 dox-inducible miR-34, nuclei and caspase counts, primary screen (AID 1347080;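 active means compounds whose cell count with miR-34 switched on is under 0.7 times the count with it off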); settings: A549 miR-34 inducible, Hoechst nuclei count, 48 h
# [2] = MELAS cybrid and Rieske KO viability enhancers – cell-based, MELAS cybrids, Rieske KO mouse fibroblasts, CellTiter-Glo, primary screen (AID 1508586;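 active means mean z-score across replicates of 1.96 or higher in either the MELAS or the Rieske mutant cell line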;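 further: z relative to plate mean and SD of compound and empty wells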); settings: low glucose
# [3] = drug combination growth inhibition, ovarian cancer – cell-based, oncology-focused library, rucaparib conditional, profiling panel (AID 1508598); settings: patient-derived ovarian cancer cells, CellTiter-Glo viability, 144 h, stronger effect = lower value
# [4] = stronger effect = lower value, cell number ratio, induced over uninduced
# [5] = measured here: relative caspase fold change +Dox/-Dox
# [6] = measured here: total cells with miR-34 induction, stronger effect = lower value
# [7] = measured here: total cells without miR-34 induction
# [8] = MELAS cybrid survival, CellTiter-Glo 48 h, stronger effect = higher value
# [9] = Rieske KO mouse fibroblast survival, CellTiter-Glo 72 h
# [10] = at 0.000305 µM, OCI-C5x cells, with rucaparib 10 µM, 100% = cells with rucaparib alone
# [11] = at 0.000305 µM, OCI-C5x cells, without rucaparib
# [12] = at 0.000305 µM, OCI-P5x cells, with rucaparib 20 µM, 100% = cells with rucaparib alone
# [13] = at 0.000305 µM, OCI-P5x cells, without rucaparib
# [14] = at 0.00122 µM, OCI-C5x cells, with rucaparib 10 µM, 100% = cells with rucaparib alone
# [15] = at 0.00122 µM, OCI-C5x cells, without rucaparib
# [16] = at 0.00122 µM, OCI-P5x cells, with rucaparib 20 µM, 100% = cells with rucaparib alone
# [17] = at 0.00122 µM, OCI-P5x cells, without rucaparib
# [18] = at 0.00488 µM, OCI-C5x cells, with rucaparib 10 µM, 100% = cells with rucaparib alone
# [19] = at 0.00488 µM, OCI-C5x cells, without rucaparib
# [20] = at 0.00488 µM, OCI-P5x cells, with rucaparib 20 µM, 100% = cells with rucaparib alone
# [21] = at 0.00488 µM, OCI-P5x cells, without rucaparib
# [22] = at 0.0195 µM, OCI-C5x cells, with rucaparib 10 µM, 100% = cells with rucaparib alone
# [23] = at 0.0195 µM, OCI-C5x cells, without rucaparib
# [24] = at 0.0195 µM, OCI-P5x cells, with rucaparib 20 µM, 100% = cells with rucaparib alone
# [25] = at 0.0195 µM, OCI-P5x cells, without rucaparib
# [26] = at 0.0781 µM, OCI-C5x cells, with rucaparib 10 µM, 100% = cells with rucaparib alone
# [27] = at 0.0781 µM, OCI-C5x cells, without rucaparib
# [28] = at 0.0781 µM, OCI-P5x cells, with rucaparib 20 µM, 100% = cells with rucaparib alone
# [29] = at 0.0781 µM, OCI-P5x cells, without rucaparib
# [30] = at 0.313 µM, OCI-C5x cells, with rucaparib 10 µM, 100% = cells with rucaparib alone
# [31] = at 0.313 µM, OCI-C5x cells, without rucaparib
# [32] = at 0.313 µM, OCI-P5x cells, with rucaparib 20 µM, 100% = cells with rucaparib alone
# [33] = at 0.313 µM, OCI-P5x cells, without rucaparib
# [34] = at 1.25 µM, OCI-C5x cells, with rucaparib 10 µM, 100% = cells with rucaparib alone
# [35] = at 1.25 µM, OCI-C5x cells, without rucaparib
# [36] = at 1.25 µM, OCI-P5x cells, with rucaparib 20 µM, 100% = cells with rucaparib alone
# [37] = at 1.25 µM, OCI-P5x cells, without rucaparib
# [38] = at 5 µM, OCI-C5x cells, with rucaparib 10 µM, 100% = cells with rucaparib alone
# [39] = at 5 µM, OCI-C5x cells, without rucaparib
# [40] = at 5 µM, OCI-P5x cells, with rucaparib 20 µM, 100% = cells with rucaparib alone
# [41] = at 5 µM, OCI-P5x cells, without rucaparib
smiles,measurement,setting,value
CN1CCCC1Cc1c[nH]c2ccc(CCS(=O)(=O)c3ccccc3)cc12 (centres undefined),fold change,[1]; [4],0.975 (inactive)
same,fold change,[1]; [5],1.13
same,cell count,[1]; [6],9340
same,cell count,[1]; [7],9580
same,z-score,[2]; [8],-0.473 (inactive)
same,z-score,[2]; [9],-0.595
CC(C)c1cc(-c2ccc(F)c3ccccc23)nc(N)n1,fold change,[1]; [4],0.949 (inactive)
same,fold change,[1]; [5],0.444
same,cell count,[1]; [6],7570
same,cell count,[1]; [7],7980
same,z-score,[2]; [8],-0.214 (inactive)
same,z-score,[2]; [9],0.0729
Cc1[nH]c(C=C2C(=O)Nc3ccc(S(=O)(=O)N(C)c4cccc(Cl)c4)cc32)c(C)c1C(=O)N1CCN(C)CC1,fold change,[1]; [4],0.944 (inactive)
same,fold change,[1]; [5],0.91
same,cell count,[1]; [6],3050
same,cell count,[1]; [7],3230
same,z-score,[2]; [8],-0.734 (inactive)
same,z-score,[2]; [9],-1.1
same,viability,[3]; [10],109% (inactive)
same,viability,[3]; [11],113% (inactive)
same,viability,[3]; [12],106% (inactive)
same,viability,[3]; [13],104% (inactive)
same,viability,[3]; [14],117% (inactive)
same,viability,[3]; [15],112% (inactive)
same,viability,[3]; [16],92.9% (active)
same,viability,[3]; [17],98.8% (active)
same,viability,[3]; [18],118% (inactive)
same,viability,[3]; [19],113% (inactive)
same,viability,[3]; [20],89.6% (active)
same,viability,[3]; [21],96.9% (active)
same,viability,[3]; [22],116% (inactive)
same,viability,[3]; [23],126% (inactive)
same,viability,[3]; [24],96.9% (active)
same,viability,[3]; [25],94.2% (active)
same,viability,[3]; [26],120% (inactive)
same,viability,[3]; [27],125% (inactive)
same,viability,[3]; [28],104% (inactive)
same,viability,[3]; [29],102% (inactive)
same,viability,[3]; [30],122% (inactive)
same,viability,[3]; [31],131% (inactive)
same,viability,[3]; [32],113% (inactive)
same,viability,[3]; [33],107% (inactive)
same,viability,[3]; [34],138% (inactive)
same,viability,[3]; [35],151% (inactive)
same,viability,[3]; [36],114% (inactive)
same,viability,[3]; [37],107% (inactive)
same,viability,[3]; [38],133% (inactive)
same,viability,[3]; [39],126% (inactive)
same,viability,[3]; [40],102% (inactive)
same,viability,[3]; [41],58.4% (active)
COc1ccc(CCc2nc3cc(-c4c(C)noc4C)ccc3n2CC(C)N2CCOCC2)cc1Cl (centres undefined),fold change,[1]; [4],0.88 (inactive)
same,fold change,[1]; [5],0.277
same,cell count,[1]; [6],7240
same,cell count,[1]; [7],8230
same,z-score,[2]; [8],-0.0999 (inactive)
same,z-score,[2]; [9],-1.46
Cc1cc(C)c(S(=O)(=O)n2cc(C)cc2C)c(C)c1,fold change,[1]; [4],0.922 (inactive)
same,fold change,[1]; [5],0.448
same,cell count,[1]; [6],7540
same,cell count,[1]; [7],8180
same,z-score,[2]; [8],-0.318 (inactive)
same,z-score,[2]; [9],0.313
same,viability,[3]; [10],109% (inactive)
same,viability,[3]; [11],106% (inactive)
same,viability,[3]; [12],102% (inactive)
same,viability,[3]; [13],104% (inactive)
same,viability,[3]; [14],121% (inactive)
same,viability,[3]; [15],104% (inactive)
same,viability,[3]; [16],97.6% (active)
same,viability,[3]; [17],96% (active)
same,viability,[3]; [18],116% (inactive)
same,viability,[3]; [19],101% (inactive)
same,viability,[3]; [20],106% (inactive)
same,viability,[3]; [21],101% (inactive)
same,viability,[3]; [22],112% (inactive)
same,viability,[3]; [23],94% (active)
same,viability,[3]; [24],105% (inactive)
same,viability,[3]; [25],97.2% (active)
same,viability,[3]; [26],128% (inactive)
same,viability,[3]; [27],102% (inactive)
same,viability,[3]; [28],99.3% (active)
same,viability,[3]; [29],97.7% (active)
same,viability,[3]; [30],122% (inactive)
same,viability,[3]; [31],109% (inactive)
same,viability,[3]; [32],101% (inactive)
same,viability,[3]; [33],98.8% (active)
same,viability,[3]; [34],113% (inactive)
same,viability,[3]; [35],94.4% (active)
same,viability,[3]; [36],106% (inactive)
same,viability,[3]; [37],102% (inactive)
same,viability,[3]; [38],122% (inactive)
same,viability,[3]; [39],110% (inactive)
same,viability,[3]; [40],101% (inactive)
same,viability,[3]; [41],102% (inactive)
CCC1C(=O)N(C)c2cnc(Nc3ccc(C(=O)NC4CCC(N5CCN(CC6CC6)CC5)CC4)cc3OC)nc2N1C(C)C (centres undefined),fold change,[1]; [4],1.2 (inactive)
same,fold change,[1]; [5],0.875
same,cell count,[1]; [6],1460
same,cell count,[1]; [7],1210
same,z-score,[2]; [8],6.19 (active)
same,z-score,[2]; [9],-4.08
CC(NC(=O)C(C#N)=Cc1cccc(Br)n1)c1ccccc1 (centres undefined),fold change,[1]; [4],1.21 (inactive)
same,fold change,[1]; [5],0.817
same,cell count,[1]; [6],1620
same,cell count,[1]; [7],1340
same,z-score,[2]; [8],0.502 (inactive)
same,z-score,[2]; [9],0.371
NC(=O)CCCSc1nc(N)nc(-c2c(Cl)cc3c4c(cccc24)COC3)n1,fold change,[1]; [4],0.945 (inactive)
same,fold change,[1]; [5],0.479
same,cell count,[1]; [6],2430
same,cell count,[1]; [7],2570
same,z-score,[2]; [8],2.88 (active)
same,z-score,[2]; [9],-2.67
same,viability,[3]; [10],109% (inactive)
same,viability,[3]; [11],95.8% (active)
same,viability,[3]; [12],104% (inactive)
same,viability,[3]; [13],102% (inactive)
same,viability,[3]; [14],107% (inactive)
same,viability,[3]; [15],101% (inactive)
same,viability,[3]; [16],98% (active)
same,viability,[3]; [17],96.2% (active)
same,viability,[3]; [18],114% (inactive)
same,viability,[3]; [19],103% (inactive)
same,viability,[3]; [20],106% (inactive)
same,viability,[3]; [21],98.7% (active)
same,viability,[3]; [22],125% (inactive)
same,viability,[3]; [23],111% (inactive)
same,viability,[3]; [24],103% (inactive)
same,viability,[3]; [25],94.9% (active)
same,viability,[3]; [26],147% (inactive)
same,viability,[3]; [27],98.7% (active)
same,viability,[3]; [28],16.9% (active)
same,viability,[3]; [29],38.5% (active)
same,viability,[3]; [30],74.7% (active)
same,viability,[3]; [31],35.4% (active)
same,viability,[3]; [32],14.5% (active)
same,viability,[3]; [33],8.07% (active)
same,viability,[3]; [34],16% (active)
same,viability,[3]; [35],7.19% (active)
same,viability,[3]; [36],7.31% (active)
same,viability,[3]; [37],5.49% (active)
same,viability,[3]; [38],9.52% (active)
same,viability,[3]; [39],6.09% (active)
same,viability,[3]; [40],4.5% (active)
same,viability,[3]; [41],3.17% (active)
